Source: PubChem BioAssay
Unmarked numbers belong to inactive results. Where a call stands in place of a potency, no number is given. For some assays here: Potency and affinity values are given separately. Active and inactive are the calls of the source. Unless noted, the rule behind the calls is not given here.

Experiments:
[1] = antimalarial activity against Dd2 strain (AID 2302;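 active = growth inhibition above 50% at the single 2 µM test dose, taken to imply half-maximal potency below 2 µM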); conditions: P. falciparum Dd2 in RBCs, LDH growth readout, 72 h; at 2 µM; active compounds read high
[2] = HepG2 cytotoxicity, primary screen, cytotoxicity control for P. falciparum antimalarial project, cell-based, ATP luminescence (AID 2303;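 active = inhibition above 50%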); conditions: HepG2 viability, 24-48 h, at 10 µM, active compounds read high
[3] = molecular target: L-lactate dehydrogenase (Plasmodium falciparum (isolate CDC / Honduras)) (UniProt Q27743); test: PfLDH activity inhibition – cell lysate, 3D7 strain, counter-screen for P. falciparum growth inhibition project (AID 2304); conditions: P. falciparum 3D7 crude extract, LDH APAD/NBT absorbance; at 2 µM; active compounds read high
Chain of L-lactate dehydrogenase (Plasmodium falciparum (isolate CDC / Honduras)) (Q27743 whole entry, looked up): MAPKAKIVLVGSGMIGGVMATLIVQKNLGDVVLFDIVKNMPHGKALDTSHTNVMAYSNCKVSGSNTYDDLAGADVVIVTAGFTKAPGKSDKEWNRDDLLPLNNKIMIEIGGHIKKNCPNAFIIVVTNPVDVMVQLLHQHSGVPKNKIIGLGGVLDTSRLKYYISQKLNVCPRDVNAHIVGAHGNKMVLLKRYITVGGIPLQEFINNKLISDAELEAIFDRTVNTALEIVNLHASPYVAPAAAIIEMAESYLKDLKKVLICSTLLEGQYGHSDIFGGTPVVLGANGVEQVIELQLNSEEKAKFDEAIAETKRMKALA

[4] = inhibition of 3D7 malaria parasite growth – strain 3D7 (AID 2306); conditions: P. falciparum 3D7 erythrocytic growth, LDH absorbance, 72 h; at 2 µM; active compounds read high
[5] = molecular target: Calcium-dependent protein kinase 1 (Plasmodium falciparum (isolate 3D7)) (UniProt P62344); test: PfCDPK1 kinase inhibitors, biochemical, TCAMS library (AID 1159585; cut-off not given, nearly all actives have IC50 up to about 0.98 µM;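 note: inhibitors leave more ATP so luminescence rises with inhibition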); conditions: recombinant PfCDPK1, Kinase-Glo ATP depletion luminescence
Chain of Calcium-dependent protein kinase 1 (Plasmodium falciparum (isolate 3D7)) (P62344 whole entry, looked up): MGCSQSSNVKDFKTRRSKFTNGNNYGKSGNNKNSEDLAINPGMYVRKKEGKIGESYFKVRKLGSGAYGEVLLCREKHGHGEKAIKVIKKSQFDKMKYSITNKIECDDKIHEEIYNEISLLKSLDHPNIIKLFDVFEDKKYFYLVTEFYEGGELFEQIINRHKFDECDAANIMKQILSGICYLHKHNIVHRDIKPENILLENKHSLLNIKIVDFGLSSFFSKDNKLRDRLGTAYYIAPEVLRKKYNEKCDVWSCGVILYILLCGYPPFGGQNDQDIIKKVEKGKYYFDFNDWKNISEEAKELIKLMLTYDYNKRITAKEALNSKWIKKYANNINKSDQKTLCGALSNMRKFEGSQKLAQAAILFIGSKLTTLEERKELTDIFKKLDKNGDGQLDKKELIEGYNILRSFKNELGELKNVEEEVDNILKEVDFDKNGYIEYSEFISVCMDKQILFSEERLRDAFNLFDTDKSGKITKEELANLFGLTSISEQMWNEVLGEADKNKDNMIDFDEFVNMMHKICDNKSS

[6] = molecular target: Plasmodium falciparum protein kinase 6 (PK6, PF3D7_1337100) (UniProt Q8IDW1); test: PfPK6 kinase inhibitors, biochemical, TCAMS library (AID 1159586); conditions: recombinant PfPK6, Kinase-Glo ATP depletion luminescence
Chain of Plasmodium falciparum protein kinase 6 (PK6, PF3D7_1337100) (Q8IDW1 1-305): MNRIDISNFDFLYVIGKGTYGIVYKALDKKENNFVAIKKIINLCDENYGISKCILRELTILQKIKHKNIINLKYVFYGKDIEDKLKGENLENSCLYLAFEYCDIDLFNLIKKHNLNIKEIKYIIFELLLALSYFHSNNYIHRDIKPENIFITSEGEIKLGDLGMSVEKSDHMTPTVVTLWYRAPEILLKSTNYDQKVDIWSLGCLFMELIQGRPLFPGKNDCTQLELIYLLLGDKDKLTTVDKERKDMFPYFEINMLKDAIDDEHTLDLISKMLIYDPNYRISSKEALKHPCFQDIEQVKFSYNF

[7] = molecular target: Protein kinase 7 (PK7), Plasmodium falciparum 3D7 (PF3D7_0213400) (UniProt Q7YTF7); test: inhibition of Plasmodium PK7 catalytic activity – biochemical, TCAMS antimalarial set, Kinase-Glo luminescence (AID 1159587); conditions: recombinant PfPK7, Kinase-Glo ATP depletion luminescence
Chain of Protein kinase 7 (PK7), Plasmodium falciparum 3D7 (PF3D7_0213400) (Q7YTF7 1-343): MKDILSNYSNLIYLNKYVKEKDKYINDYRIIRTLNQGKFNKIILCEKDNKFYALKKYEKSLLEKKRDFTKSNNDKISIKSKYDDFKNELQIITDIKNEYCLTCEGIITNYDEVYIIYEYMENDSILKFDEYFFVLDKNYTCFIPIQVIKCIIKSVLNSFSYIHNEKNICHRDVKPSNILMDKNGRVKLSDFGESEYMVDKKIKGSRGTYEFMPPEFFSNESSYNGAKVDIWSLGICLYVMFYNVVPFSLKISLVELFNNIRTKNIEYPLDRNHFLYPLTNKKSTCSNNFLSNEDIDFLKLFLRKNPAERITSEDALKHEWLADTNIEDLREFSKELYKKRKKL

[8] = molecular target: Calcium-dependent protein kinase 4 (Plasmodium falciparum (isolate 3D7)) (UniProt Q8IBS5); test: PfCDPK4 kinase inhibitors, biochemical, TCAMS library (AID 1159588; cut-off not given, nearly all actives have IC50 up to about 0.91 µM); conditions: recombinant PfCDPK4, Kinase-Glo ATP depletion luminescence
Chain of Calcium-dependent protein kinase 4 (Plasmodium falciparum (isolate 3D7)) (Q8IBS5 whole entry, looked up): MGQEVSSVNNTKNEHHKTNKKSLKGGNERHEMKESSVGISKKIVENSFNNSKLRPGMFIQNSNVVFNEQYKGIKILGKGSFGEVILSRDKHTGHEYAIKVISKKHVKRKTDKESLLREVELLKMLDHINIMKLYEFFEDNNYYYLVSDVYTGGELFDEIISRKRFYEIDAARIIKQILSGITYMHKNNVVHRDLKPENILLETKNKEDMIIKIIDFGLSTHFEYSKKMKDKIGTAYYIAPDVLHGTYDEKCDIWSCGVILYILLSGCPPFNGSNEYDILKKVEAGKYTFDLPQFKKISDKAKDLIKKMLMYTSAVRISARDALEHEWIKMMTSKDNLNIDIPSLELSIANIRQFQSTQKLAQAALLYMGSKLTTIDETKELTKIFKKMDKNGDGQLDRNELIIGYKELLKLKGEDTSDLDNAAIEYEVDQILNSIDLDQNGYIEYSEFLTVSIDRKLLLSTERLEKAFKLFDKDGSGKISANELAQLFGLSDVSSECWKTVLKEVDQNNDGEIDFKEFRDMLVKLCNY

Row | SMILES | growth inhibition [1] | inhibition [2] | inhibition [3] | growth inhibition [4] | outcome [5] | outcome [6] | outcome [7] | outcome [8]
1 | CCCc1nc2c(N3CCCN(C(=O)NC4CCCCC4)CC3)cccc2n1Cc1ccccn1 | 10% | 10% | 5% | 89% (active) | inactive | inactive | inactive | inactive
2 | N#Cc1ccc(CNCCCCCCNCc2ccc(C#N)c3ccccc23)c2ccccc12 | 96% (active) | 51% (active) | -3% | 102% (active) | inactive | inactive | inactive | inactive
3 | Fc1cccc(COc2ccc(Nc3ncnc4sc(C#C[C@H]5CC[C@H](CNCC(F)(F)F)N5)cc34)cc2Cl)c1 | 51% (active) | 10% | -4% | 100% (active) | inactive | inactive | inactive | inactive
4 | O=C(CC1CCCCC1)NCC(NCCCNc1cc(=O)c2ccccc2[nH]1)c1cc(Br)cc(Br)c1 (stereo not given) | 52% (active) | 8% | 0% | 95% (active) | inactive | inactive | inactive | inactive
5 | O=C(Nc1ccccc1Oc1ccccc1)NC1CCN(c2ccnc3cc(Cl)ccc23)C1 (stereo not given) | 74% (active) | -1% | 0% | 99% (active) | inactive | inactive | inactive | inactive
6 | CCCC(C)NC[C@@H](O)[C@H](Cc1ccccc1)NC(=O)c1cc(C2CCCC2)cc(N2CCCCS2(=O)=O)c1 (stereo not given in full) | 99% (active) | 8% | 3% | 98% (active) | inactive | inactive | inactive | inactive
7 | O=C1Nc2cccc3c2C1(CCCCN1CCC(c2c[nH]c4cc(C(F)(F)F)ccc24)CC1)CCC3 (stereo not given) | 79% (active) | 99% (active) | 3% | 99% (active) | inactive | inactive | inactive | inactive
8 | CN(C(=O)NCCc1ccccc1)C1CCN(CCCCCNC(=O)/C=C/c2ccc(Cl)c(Cl)c2)CC1 | 11% | 43% | -7% | 93% (active) | inactive | inactive | inactive | inactive
9 | COc1ccc2c(c1)CC(NCc1ccc(-c3ccc4nc[nH]c4c3)cc1)C2 (stereo not given) | 71% (active) | 30% | 1% | 100% (active) | inactive | inactive | inactive | inactive
10 | COc1ccccc1C1CCN(CCCCNC(=O)c2ccc(NC(=O)c3ccc(Cl)cc3)cc2)CC1 | 12% | 21% | 6% | 95% (active) | inactive | inactive | inactive | inactive
11 | CC(C)COc1ccc(Cl)cc1Cc1ccc(-c2nc3ccc(N4CCN(C)CC4)cc3[nH]2)o1 | 41% | 6% | 0% | 102% (active) | inactive | inactive | inactive | inactive
12 | CCN(CC)CCN(Cc1ccc(-c2ccc(C(F)(F)F)cc2)cc1)C(=O)Cn1c(CCc2cccc(F)c2F)nc(=O)c2cc(C)ccc21 | 43% | 19% | 0% | 95% (active) | inactive | inactive | inactive | inactive
13 | Nc1cccc(CNCc2cccc(-c3cccc(-c4nc5ccc(F)cc5[nH]4)c3)c2)c1 | 82% (active) | 5% | -4% | 102% (active) | inactive | inactive | inactive | inactive
14 | Cc1cc(Nc2cccc(C(F)(F)F)c2)nc(Nc2cccc(C(F)(F)F)c2)n1 | 73% (active) | -1% | -3% | 100% (active) | inactive | inactive | inactive | inactive
15 | Cc1cc(NC(=O)Nc2ccc(Cl)cc2F)c2ccccc2n1 | 71% (active) | 10% | 2% | 100% (active) | inactive | inactive | inactive | inactive
16 | COc1ccc(CC(=O)Nc2ccc(Nc3nc(C)cc(N4CCCC4)n3)cc2)cc1 | 65% (active) | 56% (active) | -1% | 101% (active) | inactive | inactive | inactive | inactive
17 | CCc1cccc(C)c1-n1nc(-c2cc(C(C)(C)C)oc2C)cc1N | 95% (active) | 4% | 5% | 95% (active) | inactive | inactive | inactive | inactive
18 | O=C(Nc1cccc(N2CCC(NCc3cccnc3)CC2)c1)c1cccc(C(F)(F)F)c1 | 2% | 26% | -3% | 98% (active) | inactive | inactive | inactive | inactive
19 | O=C(Nc1cccc(-c2ccc(CN3CCNCC3)cc2)c1)c1cccc(Cl)c1 | 4% | 30% | -4% | 92% (active) | inactive | inactive | inactive | inactive
20 | Cc1ccc(Cc2c(N)nc3nc(N)nc(N)c3c2C)cc1 | 8% | 59% (active) | 4% | 95% (active) | inactive | inactive | inactive | inactive

Row | SMILES | growth inhibition [1] | inhibition [2] | inhibition [3] | growth inhibition [4] | outcome [5] | outcome [6] | outcome [7] | outcome [8]
21 | O=c1[nH]c(Cc2ccccc2)nc2ccc(Cl)cc12 | 76% (active) | 13% | 3% | 92% (active) | inactive | inactive | inactive | inactive
22 | CC(C)(C)NCCN(Cc1ccc(-c2ccc(C(F)(F)F)cc2)cc1)C(=O)Cn1c(CCc2cccc(F)c2F)nc(=O)c2ccccc21 | 68% (active) | 46% | -4% | 99% (active) | inactive | inactive | inactive | inactive
23 | CCn1nc(C(=O)NC2CCOc3ccccc32)c2ccccc2c1=O (stereo not given) | 59% (active) | 13% | 0% | 86% (active) | inactive | inactive | inactive | inactive
24 | O=C(/C=C/c1ccc(Cl)c(Cl)c1)N1CCC(CN2CCC(Cc3c[nH]c4ccccc34)CC2)CC1 | 13% | 24% | 1% | 98% (active) | inactive | inactive | inactive | inactive
25 | CC(C)NC(=O)c1cccc(-c2ccc(OCCN3CCCC3c3cc4ccccc4[nH]3)cc2)c1 (stereo not given) | 34% | 25% | -2% | 100% (active) | inactive | inactive | inactive | inactive
26 | COc1ccc(CN2CCC(CNCCc3ccccc3Oc3ccccc3)CC2)cc1 | 56% (active) | 99% (active) | 0% | 85% (active) | inactive | inactive | inactive | inactive
27 | CC(=O)c1c(Cc2ccccc2Cl)c[nH]c1C | 53% (active) | -2% | 0% | 95% (active) | inactive | inactive | inactive | inactive
28 | Cc1cccc(-n2nc(C)c3c2NC(=O)CC3C(=O)c2ccc(Cl)s2)c1 (stereo not given) | 85% (active) | 13% | -1% | 92% (active) | inactive | inactive | inactive | inactive
29 | C=CCC(CC=C)N1C(=O)C(c2ccccc2)(c2ccccc2)N=C1N | 97% (active) | 35% | -3% | 98% (active) | inactive | inactive | inactive | inactive
30 | Cc1cc(N(C)CCCN(C)C)nc(Nc2ccc(Cl)cc2)n1 | 79% (active) | 7% | 5% | 101% (active) | inactive | inactive | inactive | inactive
31 | CC(C)CNCc1cccc(-c2cccc(CN(CCCN3CCN(C)CC3)C(=O)NC3CCCCC3)c2)c1 | 84% (active) | 16% | 0% | 100% (active) | inactive | inactive | inactive | inactive
32 | N=c1n(Cc2ccccc2)c2ccccc2n1CC(O)c1ccc(Cl)cc1 (stereo not given) | 75% (active) | 26% | -1% | 96% (active) | inactive | inactive | inactive | inactive
33 | COC(=O)c1ccc(Nc2nccc(Nc3ccc(Oc4ccccc4)cc3)n2)cc1 | 15% | -10% | 7% | 93% (active) | inactive | inactive | inactive | inactive
34 | COc1ccc(OCCCN2CCN(CC(c3ccc(F)cc3)N3CCN(C(C)C)CC3)CC2)c2ccccc12 (stereo not given) | 32% | 30% | -1% | 100% (active) | inactive | inactive | inactive | inactive
35 | CN1CCC(OC(=O)c2cc3cc(-c4ccccc4)ccc3n2S(=O)(=O)c2ccccc2)CC1 | 10% | 31% | -5% | 88% (active) | inactive | inactive | inactive | inactive
36 | CCCc1cccc(C)c1OCCCON1C(N)=NC(N)=NC1(C)C | 96% (active) | 57% (active) | -2% | 95% (active) | inactive | inactive | inactive | inactive
37 | Cc1cc(CN2CC[C@H](NC(=O)c3ccc(Cl)c(Cl)c3)C2)ccc1OCCN1CCNCC1 | 1% | 15% | -1% | 94% (active) | inactive | inactive | inactive | inactive
38 | O=C(Nc1ccc(-c2csc(-c3nc4ccccc4[nH]3)c2)cc1)Nc1ccsc1 | 17% | 50% (active) | -1% | 101% (active) | inactive | inactive | inactive | inactive
39 | C=CCc1ccc(C2CCN(CCCCNC(=O)c3ccc(NC(=O)c4ccc(Cl)cc4)cc3)CC2)cc1 | 97% (active) | 27% | -5% | 101% (active) | inactive | inactive | inactive | inactive
40 | O=C(/C=C/c1ccc(Cl)c(Cl)c1)NCCCCCCN1CCCN(C(=O)Nc2ccc(F)c(F)c2)CC1 | 2% | 72% (active) | 4% | 89% (active) | inactive | inactive | inactive | inactive
